Test results as given in the supplement of paper PMC5662767.

Tested on: Drosophila S2 cl14 SmoIP sensor cells
Experiment: normalized SmoIP GFP fluorescence (untreated unstimulated = 0%, untreated Hh-stimulated = 100%); higher = more Smo activation sensor fluorescence
Settings: compound concentration: 2 uM, 24 h
[1] = stimulation: Hh conditioned medium (+Hh)
[2] = stimulation: mock conditioned medium (-Hh)
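Note: flow cytometry read-out as median GFP intensity of gated cells, compounds added 30 min before Hh-conditioned or mock medium, mock-treated cells serving as unstimulated baseline.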

SMILES | normalized SmoIP GFP fluorescence [1] [%] | normalized SmoIP GFP fluorescence [2] [%]
O=C(/C=C/c1ccc(O)c(O)c1)OCCc1ccccc1 [caffeic-acid-phenethyl-ester] | 114 | 71.8
CCCCCCCCc1ccc(CCC(N)(CO)CO)cc1 | 107 | -0.0369
O=[N+]([O-])c1ccc2c(c1)S(=O)(=O)C=C2 [stattic] | 116 | -1.74
O=C(/C=C\n1cnc(-c2cc(C(F)(F)F)cc(C(F)(F)F)c2)n1)N1CC(F)(F)C1 | 118 | -0.264
CC1C(=O)OC2C(O)C34C5CC(C(C)(C)C)C36C(OC(=O)C6O)OC4(C(=O)O5)C12O (centres undefined) [Ginkgolide-B] | 85.5 | 0.489
c1ccc2c(Oc3nc(Nc4ccc(N5CCOCC5)cc4)c4ncn(C5CCCCC5)c4n3)cccc2c1 [purmorphamine] | 107 | -1.23
COc1ccc(NS(=O)(=O)c2sc3ccc(Cl)cc3c2C)cc1N1CCNCC1 | 108 | 2.86
CCCCCCCCCCCCc1ccc(S(=O)(=O)Nc2nncs2)cc1 | 111 | 1.03
CCn1cc(-c2ccnc3[nH]c(-c4cccc(CN(C)C)c4)cc23)c(-c2ccc(NC(=O)N(C)C)cc2)n1 | 173 | -0.747
CC1=C(C(=O)OC(C)C)C(c2cccc([N+](=O)[O-])c2)C(C(=O)OC2CN(C(c3ccccc3)c3ccccc3)C2)=C(N)N1 (centres undefined) [azelnidipine] | 111 | -1.23
CNC(=O)c1ccc2cc([C@@]3(O)CCn4cncc43)ccc2c1 | 104 | -1.56
Cc1cccc(-c2nn3c(c2-c2ccnc4ccc(C(N)=O)cc24)CCC3)n1 | 110 | -15.4
COc1ccc(-c2oc3c(CC=C(C)C)c(O[C@@H]4O[C@H](CO)[C@@H](O)[C@H](O)[C@H]4O)cc(O)c3c(=O)c2O[C@@H]2O[C@@H](C)[C@H](O)[C@@H](O)[C@H]2O)cc1 [Icariin] | 92.7 | -3.27
Cn1cc(C2=C(c3ccc(Cl)cc3Cl)C(=O)NC2=O)c2ccccc21 | 115 | 16.5
COCCOC(=O)C1=C(C)NC(C)=C(C(=O)OC/C=C/c2ccccc2)C1c1cccc([N+](=O)[O-])c1 (centres undefined) [Cilnidipine] | 112 | 2.97
CCOc1cc2ncc(C#N)c(Nc3ccc(OCc4ccccn4)c(Cl)c3)c2cc1NC(=O)/C=C/CN(C)C [Neratinib(HKI-272)] | 105 | -15.6
COc1cc2c(cc1Cc1cccc(Cl)c1F)c(=O)c(C(=O)O)cn2[C@H](CO)C(C)C [Elvitegravir] | 143 | -9.22
